# High-throughput results (PubChem)
# Hits are enriched below; roughly 12% of the tested compounds scored in any of these assays.
# Pf growth 48h: P. falciparum growth inhibition at 48 hours (one generation); P. falciparum luciferase growth in erythrocytes, 48 h; actives 5.9% (n = 310,000); AID 504832; Potency, µM (series often up to 28.7 µM), for the others: at the highest dose activity change, negative = inhibition, actives largely listed as inhibitors; note: % is set by controls: 0 for no effect and ±100 for the full control effect
#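 Compounds are pin-transferred into medium, infected erythrocytes (2% hematocrit, 0.1% parasitemia final) are added, and plates sit one parasite generation at 37 C in 5% CO2. Detection reagent is then added and luminescence measured.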
# Pf growth 96h: P. falciparum growth inhibition at 96 hour, primary screen for plastid delayed-death inhibitors; Potency, µM (highest dose often 28.7 µM), inactives show at the top dose activity change, negative = inhibition, actives largely listed as inhibitors; actives 6.9% (n = 320,000); AID 504834; P. falciparum luciferase reporter growth, 96 h; note: % is set by controls: 0 for no effect and ±100 for the full control effect
#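 Cell-based qHTS: luciferase-tagged P. falciparum in erythrocytes (2% hematocrit, 0.05% parasitemia final) incubated with compounds for 96 hours, 37 C, 5% CO2; luciferase detection reagent then added and luminescence measured.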
# Sm TGR inh: S. mansoni TGR enzyme inhibition | Potency, µM (highest dose often 114 µM), for the others: at the highest dose activity change, negative = inhibition, most hits filed as inhibitors | Q962Y6 | AID 485364 | purified TGR, DTNB reduction, TNB absorbance 405 nm | actives 3% (n = 360,000); note: % is set by controls: 0 for no effect and ±100 for the full control effect; nearly all actives have a fitted effect of over 60% in size
#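 TGR 20 nM + NADPH 100 uM (dispensed conc.), cpd preinc 15 min RT; start with NADPH (500 uM addition) then DTNB (15 mM addition). Kinetic TNB absorbance, 405 nm filter. Four-parameter Hill fit across titration.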
# AmpC detergent: inhibitors of E. coli AmpC beta-lactamase with detergent | Potency, µM (highest dose often 114 µM), for the others: at the top dose activity change, negative = inhibition, usual class: inhibitors | AmpC hydrolysis of nitrocefin, absorbance 480 nm, 0.01% Triton | actives 0.041% (n = 370,000) | P00811 | AID 485294;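 note: 0% = no-compound wells and -100% = no-enzyme wells; nearly all actives have a fitted effect of over 25% in size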
# Target sequence (P00811 whole entry, looked up): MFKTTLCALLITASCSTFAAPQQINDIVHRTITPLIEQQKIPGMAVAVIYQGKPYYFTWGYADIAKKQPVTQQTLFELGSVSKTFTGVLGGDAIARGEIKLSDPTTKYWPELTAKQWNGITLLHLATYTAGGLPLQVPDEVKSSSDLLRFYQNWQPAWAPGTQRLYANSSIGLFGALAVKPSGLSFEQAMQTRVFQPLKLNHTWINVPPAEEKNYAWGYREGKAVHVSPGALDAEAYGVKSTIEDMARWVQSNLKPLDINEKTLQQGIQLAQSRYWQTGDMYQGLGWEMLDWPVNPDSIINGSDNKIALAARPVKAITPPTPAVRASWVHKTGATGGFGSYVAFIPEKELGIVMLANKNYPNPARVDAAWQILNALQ
#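 20 mM phosphate pH 7.0 + 0.01% (detergent screen) or 0.0001% Triton X-100; 5.3 nM AmpC reagent; cpd preinc 15 min RT; nitrocefin (800 uM stock) to start; A480 q20 s × 4 min; Activity was normalised to no-enzyme and no-compound control wells.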
# SARS PLP yeast: SARS-CoV PLP inhibition in yeast | S. cerevisiae expressing SARS-CoV PLpro, growth rescue | actives 0.19% (n = 330,000) | AID 485353 | Potency, µM (doses to about 32.9 µM), without a hit: at the highest dose activity, positive = growth rescue, most hits filed as activators; calls by dose curve; note: 0% is about no effect; nearly all actives have a fitted effect of over 55% in size
# AmpC inh no detg: inhibitors of E. coli AmpC beta-lactamase without detergent; AmpC nitrocefin hydrolysis, absorbance 480 nm, 0.0001% Triton; Potency, µM (titrated, usually from 57.1 µM), inactives show at the highest dose activity change, negative = inhibition, hits mostly inhibitors; actives 0.52% (n = 330,000); P00811;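 note: plate controls were no compound for no effect and no enzyme for full effect; nearly all actives have a fitted effect of over 20% in size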
#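 20 mM phosphate pH 7.0 + 0.01% (detergent screen) or 0.0001% Triton X-100; 5.3 nM AmpC reagent; cpd preinc 15 min RT; nitrocefin (800 uM stock) to start; A480 q20 s × 4 min; Activity was normalised to no-enzyme and no-compound control wells.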
# * = called active by the depositor; ? = inconclusive; / = no result given; [ ] = dose if it differs, or a comment. Unless noted, calls come from the whole dose curve; as a rule, active = well fitted curve in the direction sought with a large enough effect; inconclusive = small, poorly fitted or top-dose-only effect, or another doubt; inactive = no such curve, though single readings can be large; an effect the other way counts as inactive or inconclusive. Potency is the fitted concentration of half-maximal effect.
SMILES,Pf growth 48h,Pf growth 96h,Sm TGR inh,AmpC detergent,SARS PLP yeast,AmpC inh no detg
Cc1ccccc1OCC(O)CN (stereo unspecified),16%,/,8%,-2%,0%,-12%
CC(=O)Nc1ccc(NS(C)(=O)=O)cc1,/,4.7µM*,-10%,?,-7%,-11%
COc1ccc(-c2cc(=O)oc3c(C)c(OCC(=O)N(C)C)ccc23)cc1,68%,?,-2%,-1%,-10%,113%
O=C(NCCc1ccccc1)c1oc2ccccc2c1COc1ccccc1,?,13µM*,-5%,-4%,5%,-42%
Cc1c(N(C(=O)CNC(=O)c2ccccc2)C2(C(=O)NC3CCCCC3)CCCCC2)c(=O)n(-c2ccccc2)n1C,5.9µM*,?,-3%,-7%,2%,34%
COc1ccc(N2C(N)=C(C#N)C(c3ccsc3)C3=C2CCCC3=O)c(OC)c1 (stereo unspecified),?,3.7µM*,0%,?,8%,-21%
CCOC(=O)CCCCC(=O)c1[nH]c(=O)[nH]c1C[n+]1ccc(C)cc1,11%,48%,35µM*,3%,0%,-18%
C=C1CN(CC(=O)OC)S(=O)(=O)c2ccccc21,21%,-3%,0%,-6%,2%,-18%
CCCCCOc1ccc(C(=O)OC(C)C(=O)NCc2ccco2)cc1 (stereo unspecified),?,13µM*,-4%,-8%,9%,26%
C#Cc1ccc([C@@H]2C=C(C(=O)N3CCN(Cc4ccccc4)CC3)O[C@H](OCCCCO)C2)cc1,?,?,13µM*,5%,-2%,159%
N#Cc1c(N)nc(N2CCCC2)c(C#N)c1-c1ccc(Cl)cc1,-23%,218%,-7%,-9%,2%,-40%
COc1ccc(-n2cc(-c3ccccc3)c3c(N4CCCC(C)C4)ncnc32)cc1 (stereo unspecified),/,/,0%,1%,/,/
COc1ccccc1NC(=S)NC(NC(=O)c1ccco1)C(Cl)(Cl)Cl (stereo unspecified),?,33%,-17%,?,27%,-21%
CC1(C(=O)OCC(=O)Nc2ccc(S(=O)(=O)N3CCOCC3)cc2)CC1(Cl)Cl (stereo unspecified),/,/,/,/,3%,-19%
O=C(Nc1nnc(C2=COCCO2)o1)c1cccc(F)c1,?,15µM*,-2%,5%,1%,-15%
COc1ccc(-n2c(COc3cccc4ccccc34)nnc2SCC#N)cc1,13µM*,-13%,-7%,2%,-5%,39%
C#CCOCCOCCOCCNc1nc(N2CCN(C(=O)[C@H](C)n3cc(CCCN=C(N)N)nn3)CC2)nc(N2CCN(C(=O)[C@H](CCCCN)n3cc(CCCC)nn3)CC2)n1,?,12µM*,-35%,?,22%,208%
Cc1cccc(-c2cc(C(=O)Nc3ccc4c(c3)OCCO4)c3ccccc3n2)c1,?,12µM*,9%,-1%,-12%,-14%
CC(C)(C)OC(=O)N1CCc2nc(N3CCN(c4ncccn4)CC3)ncc2C1,/,/,11%,20%,/,/
CCCS(=O)(=O)Nc1cc(-c2cn3cccc(C)c3n2)ccc1C,/,/,1%,-2%,/,/
c1ccc(OCCSc2nc3ccccc3[nH]2)cc1,?,7.4µM*,6%,4%,-69%,-21%
COc1cc(/C=C(\C#N)C(=O)Nc2cccc3ncccc23)ccc1O,0%,16%,/,?,0%,-11%
OC(COc1ccccc1F)CN1CCC(Cc2ccccc2)CC1 (stereo unspecified),-16%,?,-9%,-6%,4%,-1%
O=C(CSc1nnc(CNC(=O)C23CC4CC(CC(C4)C2)C3)n1-c1ccccc1)Nc1ccc(F)cc1,?,?,-13%,-1%,-3%,72%
COc1cccc(COC(=O)C2CCN(S(=O)(=O)c3ccc(C)cc3C)CC2)c1OC,-25%,?,2%,-1%,-1%,-6%
SMILES,Pf growth 48h,Pf growth 96h,Sm TGR inh,AmpC detergent,SARS PLP yeast,AmpC inh no detg
CCOC(=O)Cc1csc(NC(=O)CSc2nnc(C(C)C)n2C)n1,1%,-12%,0%,-6%,2%,0%
Cc1ccc(/C=c2/sc3n(c2=O)CCCN=3)o1,221%,218%,11µM*,?,-40%,-3%
COc1cc(O)c(C(CCN2CCCC(C)C2)c2ccc3c(c2)OCO3)c(OC)c1 (stereo unspecified),0.66µM*,0.59µM*,-13%,1%,0%,26%
CCOc1ccc(C(=O)Nc2ccc(N3CCN(S(C)(=O)=O)CC3)cc2)cc1[N+](=O)[O-],-4%,9.3µM*,/,-11%,0%,2%
CCOC(=O)[C@H]1[C@H]2COc3cc(OC)ccc3[C@@H]2N2C(=O)c3cc(F)c(F)cc3NC(=O)[C@@]12C,?,13µM*,0%,-8%,-4%,-38%
COc1cc(OC)c(OC)cc1CN1CCc2nc(N3CCN(c4ccccc4F)CC3)ncc2C1,/,/,-5%,-6%,/,/
CCCN1C(=O)SC(CC(=O)Nc2ccc(Br)cc2)C1=O (stereo unspecified),-9%,/,-18%,?,-19%,-21%
COC(=O)C1CCN(Cc2ccc(OCCCN3CCN(c4ccc([N+](=O)[O-])cc4)CC3)cc2)CC1,2.3µM*,10µM*,5%,-5%,1%,190%
CCOc1ccc2nc(SCC(=O)NC(=O)NCc3ccco3)sc2c1,-1%,34%,-2%,-2%,-8%,-28%
Cn1c(SCc2cccc([N+](=O)[O-])c2)nc2c(c1=O)SCC2,?,3.7µM*,0%,?,1%,-16%
CC(=O)N(CCC(Cc1ccccc1)c1ccco1)Cc1ccco1 (stereo unspecified),?,?,22µM*,-2%,3%,43%
O=C1NC(=O)N(Cc2ccccc2)C1=O,0%[0.00184 µM],-19%,31%,-4%,2%,5%
Cc1cccc(N(C(=O)CNC(=O)c2ccco2)C(C(=O)NC2CCCC2)c2cccnc2)c1 (stereo unspecified),14%,4.1µM*,0%,-9%,-2%,2%
Cc1cc(N/N=C/c2c[nH]c3ccccc23)c2ccccc2n1,33%,28%,/,-5%,0%,-23%
